Bioassay records (PubChem)
Only some compounds are listed: those with a hit (about 17% of all), similar ones and a draw of the others.
HT1080NT lethal – kills 2HG-producing HT-1080-NT fibrosarcoma cells; HT-1080-NT fibrosarcoma viability, CellTiter-Glo ATP luminescence, 48 h; Potency, µM (top dose mostly 46.1 µM), hits mostly cytotoxic; actives 1.6% (n = 360,000);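 also: NT is the 2HG producing partner of a matched IDH1 knockdown line; nearly all actives have a fitted effect of over 55% in size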
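HT-1080-NT fibrosarcoma cells (2HG-overproducing), 750 cells/well in RPMI with 5% FBS, dosed after 2 h and incubated 48 h at 37C. CellTiter-Glo luminescence normalized to DMSO and no-cell wells; concentration-response curves fitted and classed.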
DT40 TDP1 no CPT – qHTS for Inhibitors of human tyrosyl-DNA phosphodiesterase 1 (TDP1): qHTS in cells in absence of CPT. actives 15% (n = 420,000). Potency, µM (doses to about 46.2 µM), actives largely listed as inhibitors. DT40 Tdp1-/- hTDP1 cells, no CPT, ATP luminescence, 48 h. AID 686978, 2013; also: nearly all actives have a fitted effect of over 55% in size
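Camptothecin absent (DMSO only). Human TDP1-complemented DT40 knockout cells, 400 cells/well, 37 °C for minimum 48 hr; ATP measured via CellTiter-Glo, 30 min dark incubation, luminescence.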
TGFb SMAD3 inh – TGF-b pathway inhibition; HepG2 CAGA-GFP TGF-b/SMAD3 reporter, GFP fluorescence, 18 h; TGF-beta stimulated, 500 pg/mL final; AID 588855; Potency, µM (series often up to 46.1 µM), actives largely listed as inhibitors; actives 1.2% (n = 410,000); also: nearly all actives have a fitted effect of over 65% in size
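GFP signal (ex488/em500-530) from TGF-beta-stimulated HEPG2 CAGA-GFP cells, 500 pg/mL final, 18 h at 37 degrees C in DMEM plus 1% FBS, normalized to unstimulated and DMSO-stimulated controls.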
HT1080 IDH1KD tx – HT-1080 IDH1 knockdown cell toxicity (counter line); HT-1080 IDH1 knockdown viability, ATP luminescence, 48 h; Potency, µM (top dose mostly 46.1 µM), actives largely listed as cytotoxic; actives 2% (n = 360,000)
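Viability of IDH1-knockdown HT-1080 fibrosarcoma cells was assessed by CellTiter-Glo after 48 h at 37 °C with titrated compound; concentration-effect curves were classified by fit quality and response size.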
HepG2 viability – kills HepG2 cells in TGF-b inhibitor counter-screen | HepG2 CAGA-GFP viability, ATP luminescence, 18 h | Potency, µM (top dose mostly 46.1 µM), usual class: cytotoxic | actives 0.76% (n = 410,000)
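CellTiter-Glo luminescence gave cytotoxicity after 18 hours at 37 degrees C. The cells were HepG2 CAGA-GFP in 1% FBS DMEM, stimulated with 500 pg/mL TGF-beta after compound addition. %Activity was normalised to no-cell wells (complete cell-killing) and DMSO (no toxicity), and curves were fitted and classified.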
DT40 TDP1 CPT – growth inhibition of DT40 Tdp1-/-;hTDP1 cells with camptothecin (screen for TDP1 inhibitors) | Potency, µM (top dose mostly 46.2 µM), usual class: inhibitors | chicken DT40 Tdp1-/-;hTDP1 cells + 20 nM CPT, ATP luminescence, 48 h | AID 686979 | actives 12% (n = 420,000); also: nearly all actives have a fitted effect of over 55% in size
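Cell growth measured by CellTiter-Glo luminescence after a minimum 48 h, 37 C compound exposure with 20 nM CPT in Tdp1-knockout DT40 cells stably expressing hTDP1, seeded 400/well; qHTS titration format.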
Hits are given with their value; – = inactive; ? = inconclusive; · = no result shown. Calls follow the shape of the dose curve; as a rule, active = well fitted curve in the direction sought with a large enough effect; inconclusive = small, poorly fitted or top-dose-only effect, or another doubt; inactive = no such curve, though single readings can be large; an effect the other way counts as inactive or inconclusive.

SMILES	HT1080NT lethal	DT40 TDP1 no CPT	TGFb SMAD3 inh	HT1080 IDH1KD tx	HepG2 viability	DT40 TDP1 CPT
CCN(c1ccccc1)S(=O)(=O)c1cccc(C(=O)NCC(c2ccc(OC)cc2)N2CCCCC2)c1 (stereo unspecified)	?	8.2µM	?	?	–	18µM
COCCCOc1cc(C[C@@H](C[C@H](N)[C@@H](O)C[C@H](C(=O)NCC(C)(C)C(N)=O)C(C)C)C(C)C)ccc1OC	·	–	·	·	·	–
Cc1cccc(C(=O)N[C@@H](C)C(=O)N2CCN(c3ncccn3)CC2)c1	–	–	–	–	–	–
COc1ccc(N(C)C(=O)c2onc3c2CCCC3)cc1	–	–	–	–	–	–
CCN(CC)C(=O)C1=C(C)N(Cc2ccc(C(C)(C)C)cc2)C(=O)C(CC(=O)NC2CCCCC2)C1 (stereo unspecified)	–	12µM	–	–	–	15µM
CCOc1cc(C2c3c(oc4ccccc4c3=O)C(=O)N2Cc2ccc3c(c2)OCO3)ccc1O (stereo unspecified)	·	?	–	·	–	?
Brc1cccc(-c2nc3ccc(Br)cn3c2Cc2ccccc2)c1	–	?	?	–	–	?
CCCCCCCCN1C(=O)[C@H](CC(=O)NCc2cccc(C(F)(F)F)c2)C[C@@]2(C(=O)OCC)CCCC=C12	–	?	·	14.6µM	·	?
CCn1c(SCC(=O)N(C(C)C)C(C)C)nnc1-c1cc2ccccc2cc1O	–	18µM	–	–	–	23µM
Cc1ccc(N=C/C(C(=O)C(F)(F)F)=C(\O)c2ccco2)cc1Cl	–	–	–	–	–	–
Cc1ccc(NC(=S)N=Nc2c(O)n(C)c3ccc(S(=O)(=O)N4CCOCC4)cc23)cc1C	–	3.7µM	–	?	–	2.1µM
O=C(COc1ccc([N+](=O)[O-])cc1)N1CCC(c2nc3ccccc3s2)CC1	·	9.2µM	?	·	–	7.3µM
CC(C)C(=O)N1CCC(c2nc(-c3ccc(S(=O)(=O)N4CCCC4)cc3)no2)CC1	–	?	–	–	–	?
O=C(CCS(=O)(=O)c1nc(-c2cccs2)cc(C(F)(F)F)n1)Nc1ccc(F)c(Cl)c1	·	9.2µM	20µM	·	11µM	4.6µM
c1ccc(-c2csc(CN3CCCCC3)n2)cc1	–	?	–	–	–	–
COc1ccc(/C=N/NC(=O)C(=O)N2CCCCCC2)cc1O	–	–	–	–	–	–
O=C(Nc1ccccc1N1CCCC1)c1ccccc1F	–	–	–	–	–	?
COC(=O)Cn1c(CN2CCN(c3ccc(F)cc3)CC2)nc2c1c(=O)n(C)c(=O)n2C	–	1.8µM	–	–	–	2.3µM
CN(CC(=O)Nc1ccc(F)c(F)c1F)C(=O)/C=C/c1ccc(Cl)cc1	–	?	–	–	–	–
CCOC(=O)C1(Cc2ccc(Cl)cc2)CCN(C(=O)c2sc(C)nc2C)CC1	–	9.2µM	?	–	–	12µM
COc1ccccc1Oc1ccc2c(c1)C(=O)N(c1ccc(Br)c3cccnc13)C2=O	–	–	–	–	–	–
Cc1cc(C)c(S(=O)(=O)NCC(c2ccc(N(C)C)cc2)N2CCc3ccccc32)c(C)c1 (stereo unspecified)	·	?	–	·	–	18.4µM
COc1ccc(Cl)cc1NC(=O)c1cc(-c2ccc3c(c2)OCO3)on1	·	–	–	·	–	–
COc1ccc(-c2nc(Cn3c(SCc4cccc(Cl)c4)nc4ccncc43)c(C)o2)cc1	·	?	–	·	–	23.1µM
CC(=O)Nc1ccc(NC(=O)C2CCN(c3c(Cc4ccccc4)c(C)nc4ncnn34)CC2)cc1	–	–	?	–	–	?
O=C(O)c1ccc(Nc2nc(-c3ccccc3)nc3ccccc23)cc1	–	21µM	–	–	–	23µM
